# SIRT5 inh: sirtuin-5 (human) deacylase inhibition; Q9NXA8; Purified SirT5, succinyl-peptide AMC, trypsin-coupled fluorescence; inhibition, % at 15 µM; 1.1% of 330,000 active; AID 652115; in the data active means inhibition above about 15%; inconclusive means no clear call, values can overlap the other calls
# Target sequence (Q9NXA8 whole entry, looked up): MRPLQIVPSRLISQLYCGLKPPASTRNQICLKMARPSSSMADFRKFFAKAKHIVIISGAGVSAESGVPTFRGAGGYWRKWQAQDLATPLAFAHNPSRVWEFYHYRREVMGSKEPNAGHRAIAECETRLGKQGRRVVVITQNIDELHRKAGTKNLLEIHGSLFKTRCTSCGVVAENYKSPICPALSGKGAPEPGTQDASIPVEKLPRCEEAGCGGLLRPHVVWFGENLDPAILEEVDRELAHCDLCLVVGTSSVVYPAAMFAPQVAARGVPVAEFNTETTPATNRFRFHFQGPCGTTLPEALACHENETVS
# PDI inh: PDI (human) enzyme inhibition | 0.052% of 350,000 active | inhibition, % at 10 µM | AID 588391 | PDI insulin aggregation turbidity, A650, 90 min;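 active means mean inhibition across replicates of 30% or more, whatever share of single replicates reach that level; inconclusive means mean inhibition below 30% while every single replicate reaches 30%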
# DENV2 CPE rescue: inhibitors of DENV2 cytopathic effect | DENV2-infected cells, cytopathic effect rescue, plate reader | CPE inhibition, % at 9.99 µM | 1.7% of 350,000 active; in the data active means CPE inhibition above about 20%, passing the limit was not always enough; inconclusive means no clear call, values can overlap the other calls; tested in BHK-21 cells;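 further: 0% = median of neutral control wells and 100% = median of positive control wells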
# ERp5 block: inhibitors of human ERp5; 0.05% of 350,000 active; ERp5 insulin aggregation, absorbance 650 nm, 90 min; Q15084; inhibition, % at 9.99 µM; AID 651711;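 active means mean replicate inhibition above about 25%, with every replicate also reaching it, limit read from the data, passing the limit was not always enough; inconclusive means only one of those two criteria met; inactive means neither criterion met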
# Rtt109 Vps75: blocks Candida albicans Rtt109/Vps75 acetyltransferase activity | Q5AAJ8 | purified Rtt109/Vps75, ThioGlo CoA-SH fluorescence, 4 h | inhibition, % at 34.9 µM | 0.16% of 330,000 active | AID 540336;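 active means inhibition of at least 50% in every replicate; inconclusive means best replicate reaches 50% inhibition but some replicates fall short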
# The depositor's hits bear a star; ? = inconclusive; · = no result given; ! = a repeat was not active. Most compounds without a hit are left out; they make up all but 2.3% or so of the library.
SMILES,SIRT5 inh,PDI inh,DENV2 CPE rescue,ERp5 block,Rtt109 Vps75
COc1ccc(NC(=O)N(C)C[C@H]2Oc3ccc(NC(=O)C4CC4)cc3CC(=O)N([C@H](C)CO)C[C@H]2C)cc1,-5.8*,·,-4,0,·
C[C@@H]1CN([C@H](C)CO)C(=O)Cc2cc(NC(=O)CCCCCC(=O)Nc3ccccc3N)ccc2O[C@@H]1CN(C)S(C)(=O)=O,·,·,91*,11,·
COc1ccc(NC(=O)Nc2ccc3c(c2)C(=O)N([C@H](C)CO)C[C@H](C)[C@@H](CN(C)C(=O)Cc2ccccc2)OCCCC[C@H](C)O3)cc1,5,·,58*,-1,·
O=C(/C=C\c1ccc(-c2ccccc2)o1)c1ccccc1,·,-4,·,·,-3
Cc1ccc(S(=O)(=O)N(C)C[C@H]2Oc3ccc(NC(=O)c4ccncc4)cc3CC(=O)N([C@H](C)CO)C[C@@H]2C)cc1,-2,·,-5,0,·
O=C(N[C@@H]1CC[C@@H](CCn2cc(C3CCCC3)nn2)O[C@H]1CO)c1cccnc1,-6,·,29*,5,·
CC1C(=O)N(Cc2cn(Cc3ccco3)nn2)CCS(=O)(=O)N1Cc1ccc(-c2ccccc2C(F)(F)F)cc1 (stereo not given),-1,·,65*,15,·
CC(=O)Oc1ccccc1C(=O)OCO/N=[N+](\[O-])N1CCC[C@H]1C(=O)O,-21,·,-2,3,·
COc1cccc(C(=O)Nc2ccc3c(c2)C(=O)N(C)C[C@H](OC)[C@@H](C)CN(C(C)=O)[C@@H](C)CO3)c1,-3,·,-11,9,·
C=C(NC(=O)C(=C)NC(=O)c1csc(C2=NC3c4csc(n4)C4NC(=O)c5csc(n5)C(C(C)(O)C(C)O)NC(=O)C5CSC(=N5)/C(=C/C)NC(=O)C(C(C)O)NC(=O)c5csc(n5)C3(CC2)NC(=O)C(C)NC(=O)C(=C)NC(=O)C(=C)NC(=O)C(C(C)C)NC2C=Cc3c(C(C)O)cc(nc3C2O)C(=O)OC4C)n1)C(N)=O (stereo not given),3,-6,60*,-2,-4
COc1ccc2c3c(n(C)c2c1)[C@H](CO)N(C(=O)C1CCCCC1)CC31CN(C(=O)Nc2cccc(F)c2)C1,2,·,-5,9,·
O=C(C[C@@H]1CC[C@@H]2[C@H](COC[C@@H](O)CN2C(=O)Nc2ccc(F)cc2)O1)NC1Cc2ccccc2C1,3,·,-15,2,·
O=C(NC(Cc1ccccc1)C(=O)NC1CC1)OCc1ccccc1 (stereo not given),-3,-3,-2,6,-3
C[C@@H]1CN([C@H](C)CO)C(=O)c2cc(C#CCN(C)C)cnc2O[C@H]1CN(C)C(=O)c1ccc2c(c1)OCO2,-1,·,-3,4,·
C[C@@H]1CN([C@@H](C)CO)C(=O)c2cccc(NS(=O)(=O)c3ccc(F)cc3)c2O[C@@H]1CN(C)C(=O)Nc1ccc2c(c1)OCO2,-4,·,-7,0,·
C[C@@H]1CN([C@@H](C)CO)S(=O)(=O)c2ccc(C#CC3(O)CCCC3)cc2O[C@@H]1CN(C)C,-5,·,-6,3,·
CCC(=O)N1CC(=O)N2[C@H](CO)[C@@H](c3ccc(C#CC4CCCCC4)cc3)[C@H]2C1,-1,·,-4,2,·
O=C(O)c1ccc2nc(-c3ccco3)c(-c3ccco3)nc2c1,22*,1,-2,0,-3
CC=Cc1ccc2n(c1=O)C[C@@H]1[C@@H](CO)[C@H](C(=O)NCc3cc(F)cc(F)c3)[C@H]2N1S(C)(=O)=O (mixture of isomers),-28,·,5,1,·
C[C@@H]1CCCCO[C@@H](CN(C)S(C)(=O)=O)[C@@H](C)CN([C@H](C)CO)C(=O)c2cc(NC(=O)c3ccccc3)ccc2O1,2,·,85*,-2,·
COc1ccc(C2=NOC(C(=O)Nc3c(C)n(C)n(-c4ccccc4)c3=O)C2)cc1 (stereo not given),-2,-12,-8,-2,-4
CCc1cc(Cn2nc(-c3ccccc3)cc2C(=O)NCC2CC2)on1,·,4,48*,-3,3
CC(C)C[C@@H](CN=[N+]=[N-])N1CCN(CC(C)C)CCC1=O,·,0,87*,-6,0
CO[C@H]1CN(C)C(=O)c2cc(NC(=O)C3CCOCC3)ccc2OC[C@H](C)N(C)C[C@H]1C,-2,·,-1,-2,·
O=C(C[C@H]1CC[C@@H](NC(=O)c2cccc(F)c2)[C@H](CO)O1)Nc1nccs1,-1,·,0,2,·
SMILES,SIRT5 inh,PDI inh,DENV2 CPE rescue,ERp5 block,Rtt109 Vps75
C[C@H]1CCCCO[C@H](CN(C)Cc2ccccc2)[C@@H](C)CN([C@@H](C)CO)C(=O)c2cc(NC(=O)c3ccncc3)ccc2O1,-1,·,0,4,·
Cc1ccc(S(=O)(=O)Nc2ccc3c(c2)C(=O)N([C@@H](C)CO)C[C@@H](C)[C@H](CN(C)Cc2ccccc2)OCCCC[C@H](C)O3)cc1,17*,·,-7,5,·
CS(=O)(=O)N(CC(=O)N1CCCCC1)Cc1ccccc1,17*,3,9,0,3
O=C(C1CCCCC1)N1CCC2CC1c1cc(N3CCCCC3)ccc12 (stereo not given),-2,-4,7,-14,·
CO/N=C/C(c1ncc(C(F)(F)F)cc1Cl)S(=O)(=O)c1ccccc1 (stereo not given),-1,2,9,-3,3
CCCCN1C[C@H](Cc2ccccc2)[C@@H](CC(=O)Nc2ccccc2)C1=O,·,11,56*,15,9
Cc1cc(/C=C2/NC(=O)N(Cc3ccccc3F)C2=O)c(C)n1C(C)C,112*,-2,3,2,2
CCCC(=O)OC[C@H]1CN(C2CCCC2)S(=O)(=O)c2c(Oc3ccccc3)cccc2O1,-2,·,-3,4,·
CC1(C(=O)NS(=O)(=O)Cc2ccccc2)CCN1C(=O)C/C=C/c1ccccc1 (stereo not given),-1,11,8,0,·
CN1c2ccsc2C(O)=C(C(=O)Nc2ccccc2)S1(=O)=O,·,1,·,·,-1
COc1cc(Cl)c(CN2CCCC(CO)(Cc3ccccc3F)C2)cc1OC (stereo not given),101*,-1,-4,4,19
CCCNC(=O)Nc1ccc2c(c1)C(=O)N(C)[C@@H]1CC[C@@H](CC(=O)NCCCN(C)C)O[C@@H]1CO2,-3,·,6,-3,·
O=c1ccn(C2CC(O)C(COC(c3ccccc3)(c3ccccc3)c3ccccc3)O2)c(=O)[nH]1 (stereo not given),-1,·,47*,4,·
C[C@@H]1CN([C@@H](C)CO)C(=O)c2cc(-c3ccc(C#N)cc3)cnc2O[C@@H]1CN(C)CC1CCOCC1,38*,·,-6,-3,·
Cc1noc(C)c1S(=O)(=O)Nc1ccc2c(c1)C(=O)N([C@H](C)CO)C[C@@H](C)[C@H](CN(C)C(=O)Nc1cccc3ccccc13)O2,0,·,-3,5,·
O=C1C(Cl)=C(N2CCCCCC2)C(=O)N1c1ccc(Cl)cc1,0,5,76*,0,-8
CO[C@@H]1CN(C)C(=O)c2ccc(NC(=O)NC(C)C)cc2OC[C@@H](C)N(Cc2ccccc2)C[C@@H]1C,18*,·,7,0,·
C[C@H]1CCCCO[C@H](CN(C)C)[C@@H](C)CN([C@@H](C)CO)C(=O)c2cc(NS(C)(=O)=O)ccc2O1,-3,·,-1,2,·
COc1ccc(C#Cc2ccc([C@H]3[C@H](CO)N4CCCCN(S(=O)(=O)c5ccccc5)C[C@@H]34)cc2)cc1,11,·,-30,-1,·
COc1ccc(C#Cc2ccc([C@H]3[C@@H](CO)N4CCCCN(S(=O)(=O)c5ccccc5)C[C@@H]34)cc2)cc1,2,·,82*,-2,·
COc1ccc(CCNC2CC(=O)N(N(C)C)C2=O)cc1OC (stereo not given),-2,-1,-5,2,2
COc1cccc(C(=O)OCCCN(C)C)c1,15*,0,-3,6,0
